# Screen size: about 3,200 compounds; about 300 (9.4%) showed activity. Shown is part of a subset that was picked to be rich in actives. Unmarked numbers belong to inactive results.
# System: A673/TR/shEF
# Assay: cell viability (LOESS-normalised, relative to median of negative controls) (log2 ratio); higher = more viable cells (less compound effect), active = hit call of the paper (over 3 MAD below the median)
# Settings: treatment time: 72 h
# Outline: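 Viability of A673/TR/shEF Ewing sarcoma cells was determined by CellTiter-Glo luminescence. The cells, at 1,500 per well in 384-well plates, were grown with or without doxycycline from 24 h before compound addition to switch on EWS-FLI1 shRNA knockdown, then exposed for three days to library compounds at two or more concentrations or to DMSO controls. Signals were LOESS-corrected plate by plate, normalised to the negative-control median and log2-transformed.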
# [1] = 0.25 µM, library screen: screen1, EWS-FLI1 expression: high (no doxycycline)
# [2] = 0.25 µM, library screen: screen1, EWS-FLI1 expression: low (doxycycline-induced shRNA knockdown)
# [3] = 2.5 µM, library screen: screen1, EWS-FLI1 expression: high (no doxycycline)
# [4] = 2.5 µM, library screen: screen1, EWS-FLI1 expression: low (doxycycline-induced shRNA knockdown)
# [5] = 0.103 µM, library screen: screen3, EWS-FLI1 expression: high (no doxycycline)
# [6] = 0.103 µM, library screen: screen3, EWS-FLI1 expression: low (doxycycline-induced shRNA knockdown)
# [7] = 0.308 µM, library screen: screen3, EWS-FLI1 expression: high (no doxycycline)
# [8] = 0.308 µM, library screen: screen3, EWS-FLI1 expression: low (doxycycline-induced shRNA knockdown)
# [9] = 0.926 µM, library screen: screen3, EWS-FLI1 expression: high (no doxycycline)
# [10] = 0.926 µM, library screen: screen3, EWS-FLI1 expression: low (doxycycline-induced shRNA knockdown)
# [11] = 2.8 µM, library screen: screen3, EWS-FLI1 expression: high (no doxycycline)
# [12] = 2.8 µM, library screen: screen3, EWS-FLI1 expression: low (doxycycline-induced shRNA knockdown)
# [13] = 8.3 µM, library screen: screen3, EWS-FLI1 expression: high (no doxycycline)
# [14] = 8.3 µM, library screen: screen3, EWS-FLI1 expression: low (doxycycline-induced shRNA knockdown)
# [15] = 25 µM, library screen: screen3, EWS-FLI1 expression: high (no doxycycline)
# [16] = 25 µM, library screen: screen3, EWS-FLI1 expression: low (doxycycline-induced shRNA knockdown)
# [17] = 0.025 µM, library screen: screen1, EWS-FLI1 expression: high (no doxycycline)
# [18] = 0.025 µM, library screen: screen1, EWS-FLI1 expression: low (doxycycline-induced shRNA knockdown)
# [19] = 25 µM, library screen: screen1, EWS-FLI1 expression: high (no doxycycline)
# [20] = 25 µM, library screen: screen1, EWS-FLI1 expression: low (doxycycline-induced shRNA knockdown)
# [21] = 0.25 µM, library screen: screen2, EWS-FLI1 expression: high (no doxycycline)
# [22] = 0.25 µM, library screen: screen2, EWS-FLI1 expression: low (doxycycline-induced shRNA knockdown)
# [23] = 2.5 µM, library screen: screen2, EWS-FLI1 expression: high (no doxycycline)
# [24] = 2.5 µM, library screen: screen2, EWS-FLI1 expression: low (doxycycline-induced shRNA knockdown)
smiles,measurement,setting,value
CC(C)N1C(=O)C(=Cc2ccccc2F)SC1=S,cell viability (log2),[1],0.0965
same,cell viability (log2),[2],0.0324
same,cell viability (log2),[3],0.0812
same,cell viability (log2),[4],-0.039
C=CC1=C(C)/C(=C/c2[nH]c(Cc3[nH]c(/C=C4\NC(=O)C(C)=C4C=C)c(C)c3CCC(=O)O)c(CCC(=O)O)c2C)NC1=O,cell viability (log2),[1],0.0132
same,cell viability (log2),[2],0.0277
same,cell viability (log2),[3],0.0983
same,cell viability (log2),[4],0.128
S=c1[nH]nc(COc2ccc(Cl)cc2Cl)n1-c1ccccc1,cell viability (log2),[1],0.00963
same,cell viability (log2),[2],0.148
same,cell viability (log2),[3],0.0937
same,cell viability (log2),[4],0.0872
C[C@@H]1CC[C@@]2(OC1)O[C@H]1C[C@H]3[C@@H]4CC[C@H]5C[C@@H](O)CC[C@]5(C)[C@H]4CC(=O)[C@]3(C)[C@H]1[C@@H]2C,cell viability (log2),[1],0.102
same,cell viability (log2),[2],-0.00894
same,cell viability (log2),[3],0.127
same,cell viability (log2),[4],0.0766
Nc1ncnc2nc[nH]c12,cell viability (log2),[5],-0.0276
same,cell viability (log2),[6],0.0358
same,cell viability (log2),[1],-0.00904
same,cell viability (log2),[2],0.112
same,cell viability (log2),[7],0.0266
same,cell viability (log2),[8],0.0376
same,cell viability (log2),[9],0.0356
same,cell viability (log2),[10],0.0359
same,cell viability (log2),[3],0.0839
same,cell viability (log2),[4],0.087
same,cell viability (log2),[11],-0.0229
same,cell viability (log2),[12],0.045
same,cell viability (log2),[13],-0.016
same,cell viability (log2),[14],0.0209
same,cell viability (log2),[15],0.0262
same,cell viability (log2),[16],0.0745
Nc1ncc2[nH]cnc2n1,cell viability (log2),[17],0.156
same,cell viability (log2),[18],0.0178
same,cell viability (log2),[1],0.22
same,cell viability (log2),[2],0.0137
same,cell viability (log2),[3],-0.0954 (active)
same,cell viability (log2),[4],0.025
same,cell viability (log2),[19],-0.0198
same,cell viability (log2),[20],0.0477
Nc1nc(OCc2ccccc2)c2[nH]cnc2n1,cell viability (log2),[21],0.21
same,cell viability (log2),[22],0.111
same,cell viability (log2),[23],0.106
same,cell viability (log2),[24],0.0266
CN1CCC[C@@H]1c1cccnc1,cell viability (log2),[21],0.0881
same,cell viability (log2),[22],0.0848
same,cell viability (log2),[23],0.112
same,cell viability (log2),[24],0.123
C[C@H](C[C@@H](O)[C@@H]1OC1(C)C)[C@@H]1CC[C@]2(C)C3=CC[C@H]4C(C)(C)C(=O)CC[C@]4(C)[C@H]3CC[C@@]12C,cell viability (log2),[1],0.0762
same,cell viability (log2),[2],0.064
same,cell viability (log2),[3],0.0491
same,cell viability (log2),[4],0.136
Nc1ncnc2c1ncn2[C@@H]1O[C@H](CO)[C@@H](O)[C@@H]1O,cell viability (log2),"0.025 µM, library screen: screen2, EWS-FLI1 expression: high (no doxycycline)",0.125
same,cell viability (log2),"0.025 µM, library screen: screen2, EWS-FLI1 expression: low (doxycycline-induced shRNA knockdown)",0.0247
same,cell viability (log2),[5],0.0965
same,cell viability (log2),[6],0.0781
same,cell viability (log2),[21],0.146
same,cell viability (log2),[22],0.0437
same,cell viability (log2),[7],0.134
same,cell viability (log2),[8],0.0881
same,cell viability (log2),[9],0.113
same,cell viability (log2),[10],0.0711
same,cell viability (log2),[23],0.229
same,cell viability (log2),[24],0.0883
same,cell viability (log2),[11],0.122
same,cell viability (log2),[12],0.114
same,cell viability (log2),[13],0.0774
same,cell viability (log2),[14],0.127
same,cell viability (log2),"25 µM, library screen: screen2, EWS-FLI1 expression: high (no doxycycline)",0.0602
same,cell viability (log2),"25 µM, library screen: screen2, EWS-FLI1 expression: low (doxycycline-induced shRNA knockdown)",0.0701
same,cell viability (log2),[15],0.0148
same,cell viability (log2),[16],0.128
Nc1ncnc2c1c(I)cn2[C@@H]1O[C@H](CO)[C@@H](O)[C@H]1O,cell viability (log2),[17],0.145
same,cell viability (log2),[18],-0.151
same,cell viability (log2),[1],-0.0341
same,cell viability (log2),[2],-0.172
same,cell viability (log2),[3],-1.08 (active)
same,cell viability (log2),[4],-0.349 (active)
same,cell viability (log2),[19],-2.42 (active)
same,cell viability (log2),[20],-2.11 (active)
Nc1nccc2c1ncn2[C@@H]1O[C@H](CO)[C@@H](O)[C@H]1O,cell viability (log2),[21],0.199
same,cell viability (log2),[22],0.0735
same,cell viability (log2),[23],0.0748
same,cell viability (log2),[24],0.125
Nc1ncnc2c1ncn2C1CCCC1,cell viability (log2),[21],0.222
same,cell viability (log2),[22],0.00723
same,cell viability (log2),[23],0.162
same,cell viability (log2),[24],0.101
Nc1ncnc2c1ncn2C1OC(C(=O)NC2CC2)C(O)C1O (configuration not stated),cell viability (log2),[21],0.208
same,cell viability (log2),[22],0.0695
same,cell viability (log2),[23],0.136
same,cell viability (log2),[24],0.0888
Nc1nc(F)nc2c1ncn2[C@@H]1O[C@H](CO)[C@@H](O)[C@@H]1O,cell viability (log2),[5],-0.0149
same,cell viability (log2),[6],0.0418
same,cell viability (log2),[7],0.0122
same,cell viability (log2),[8],0.0299
same,cell viability (log2),[9],-0.0547
same,cell viability (log2),[10],0.0332
same,cell viability (log2),[11],0.0695
same,cell viability (log2),[12],0.0196
same,cell viability (log2),[13],0.023
same,cell viability (log2),[14],0.0649
same,cell viability (log2),[15],0.0762
same,cell viability (log2),[16],0.0699
Nc1ncnc2c1ncn2C1CCCO1 (configuration not stated),cell viability (log2),[21],-0.183 (active)
same,cell viability (log2),[22],-0.136 (active)
same,cell viability (log2),[23],-0.771 (active)
same,cell viability (log2),[24],-0.568 (active)
CNc1ncnc2c1ncn2[C@@H]1O[C@H](CO)[C@@H](O)[C@H]1O,cell viability (log2),[21],0.104
same,cell viability (log2),[22],0.0674
same,cell viability (log2),[23],0.0505
same,cell viability (log2),[24],0.098
Nc1ncnc2c1ncn2[C@@H]1O[C@H](CO)[C@@H](O)[C@H]1O,cell viability (log2),[5],0.0648
same,cell viability (log2),[6],0.118
same,cell viability (log2),[1],0.105
same,cell viability (log2),[2],0.0646
same,cell viability (log2),[21],-0.195 (active)
same,cell viability (log2),[22],0.0787
same,cell viability (log2),[7],0.108
same,cell viability (log2),[8],0.149
same,cell viability (log2),[9],0.0961
same,cell viability (log2),[10],0.106
same,cell viability (log2),[3],0.129
same,cell viability (log2),[4],0.198
same,cell viability (log2),[23],0.141
same,cell viability (log2),[24],0.177
same,cell viability (log2),[11],0.133
same,cell viability (log2),[12],0.0552
same,cell viability (log2),[13],0.0565
same,cell viability (log2),[14],0.0635
same,cell viability (log2),[15],0.137
same,cell viability (log2),[16],0.158

# From the supplement of paper PMC6089552
